Measured values published in PubChem BioAssay (EPA / NIEHS).
More than one record can exist for a structure, and the calls need not agree. Activity calls are given as the source filed them. How the source made its calls: active means hit-call score of the fitted dose curve at least 0.9, where 1 is the maximum; inactive means score below 0.9.

Assay: CCTE_Shafer_MEA_acute_burst_percentage_std: CCTE's Neural Acute Assay for Standard Deviation of Burst Percentage, Shafer Lab (AID 2284018);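 further: fitted in the negative direction so actives lower burst percentage SD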
Summary of the method: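 Value is percent change from baseline in the across-electrode SD of spikes-in-bursts percentage, wells with >/= 10 active electrodes. Acute 40-min exposure to 0.03-40 uM on DIV 13 or 15 rat cortical cultures, recorded at 37 C after 40-min baseline.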

Q: For `CCOc1nc(F)cc2nc(S(=O)(=O)Nc3c(Cl)cccc3Cl)nn12`, which outcome is on record?
A: The outcome was “inactive”.

Q: Which outcome does the source give for `N#CN=C1SCCN1Cc1ccc(Cl)nc1` here?
A: The outcome was “inactive”.

Q: Which outcome does the source give for `Clc1nc(Cl)nc(Nc2ccccc2Cl)n1` here?
A: The outcome was “inactive”.

Q: Which outcome does the source give for `CC1(C)C(C(=O)OC(C#N)c2cccc(Oc3ccccc3)c2)C1(C)C` (stereo unspecified) here?
A: Its outcome is “inactive”.

Q: With `O=C(Nc1ccccc1-c1ccc(Cl)cc1)c1cccnc1Cl` as the compound, how does the outcome read?
A: Its outcome is “inactive”.

Q: For `CNC(=O)Oc1cccc2ccccc12`, which outcome is on record?
A: The outcome was “inactive”.

Q: For `COP(=S)(OC)SCn1nnc2ccccc2c1=O`, which outcome is on record?
A: The outcome was “inactive”.

Q: For `OC(c1ccc(Cl)cc1)(c1ccc(Cl)cc1)C(Cl)(Cl)Cl`, which outcome is on record?
A: Its outcome is “inactive”.

Q: Which outcome does the source give for `C=C(C)CN(CC)c1c([N+](=O)[O-])cc(C(F)(F)F)cc1[N+](=O)[O-]` here?
A: Its outcome is “inactive”.

Q: Which outcome does the source give for `CN/C(=N\[N+](=O)[O-])NCc1cnc(Cl)s1` here?
A: The outcome was “inactive”.

Assay: CCTE_Shafer_MEA_acute_per_network_burst_spike_number_mean: CCTE's Neural Acute Assay for Average Number of Spikes in a Network Burst, Shafer Lab (AID 2284019);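 on AC50: curve fitted for loss of signal so actives reduce spikes per network burst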
Summary of the method: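 Read-out is mean spike count per network burst, taken as percent change between a 40-min pre-exposure and a 40-min post-exposure recording per well. Rat primary cortical neurons on MEAs at 37 C, DIV 13 or 15; compounds at 0.03-40 uM.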

Q: Which outcome does the source give for `CCOc1nc(F)cc2nc(S(=O)(=O)Nc3c(Cl)cccc3Cl)nn12` here?
A: Its outcome is “inactive”.

Q: Which outcome does the source give for `N#CN=C1SCCN1Cc1ccc(Cl)nc1` here?
A: The outcome was “inactive”.

Q: For `Clc1nc(Cl)nc(Nc2ccccc2Cl)n1`, which outcome is on record?
A: The outcome was “inactive”.

Q: For `CC1(C)C(C(=O)OC(C#N)c2cccc(Oc3ccccc3)c2)C1(C)C` (stereo unspecified), which AC50 is on record?
A: The AC50 was 0.0749 µM (active).

Q: With `O=C(Nc1ccccc1-c1ccc(Cl)cc1)c1cccnc1Cl` as the compound, how does the outcome read?
A: The outcome was “inactive”.

Q: With `CNC(=O)Oc1cccc2ccccc12` as the compound, how does the outcome read?
A: Its outcome is “inactive”.

Q: Which results are given for `COP(=S)(OC)SCn1nnc2ccccc2c1=O`?
A: AC50: 24.1 µM (active); outcome: inactive

Q: For `OC(c1ccc(Cl)cc1)(c1ccc(Cl)cc1)C(Cl)(Cl)Cl`, which outcome is on record?
A: The outcome was “inactive”.

Q: For `C=C(C)CN(CC)c1c([N+](=O)[O-])cc(C(F)(F)F)cc1[N+](=O)[O-]`, which outcome is on record?
A: The outcome was “inactive”.

Q: Which outcome does the source give for `CN/C(=N\[N+](=O)[O-])NCc1cnc(Cl)s1` here?
A: The outcome was “inactive”.
